tested on: Plasmodium falciparum; assay: GSK_TCMDC: Inhibition of Plasmodium falciparum 3D7 in whole red blood cells, using parasite LDH activity as an index of growth. Test compounds present at 2uM; format: functional

First: O=C(N/C=N/c1cc([N+](=O)[O-])c(-c2cccnc2)n1-c1ccc(O)cc1)c1ccccc1
Second: CC(=O)N(C)c1cccc(C(=O)Nc2cccc(-c3cccc(-c4nc5cccc(C)c5[nH]4)c3)c2)c1
The Inhibition of the first is higher: 100% for the first, 89% for the second.

Compared with `O=C(Nc1ccc(Cl)c(Cl)c1)Nc1cc(C(F)(F)F)ccc1Cl`, `O=C(/C=C/c1ccc(Cl)c(Cl)c1)NCCCCCCN1CCCN(C(=O)Nc2ccc(F)c(F)c2)CC1` is lower in Inhibition: 100% for the first, 89% for the second.

Going from `CC(=O)NCCNc1nccc(N2CCc3ncnc(Nc4ccc(OCc5ccccn5)c(Cl)c4)c3C2)n1` to `COc1cccc(CNC(=O)NC2CCN(c3ccnc(Nc4cc(OC)c(OC)c(OC)c4)n3)C2)c1` (stereo unspecified), the Inhibition falls from 99% to 93%.

`O=C(NC1CCCCC1)N(Cc1ccc(-c2cccc(CNCc3ccc4c(c3)OCO4)c2)cc1)C1CCN(Cc2ccccc2)CC1.O=C(O)C(F)(F)F` and `COC(=O)c1cccc(CNCc2ccc(-c3cccc(-c4nc5ccccc5[nH]4)c3)cc2)c1.O=C(O)C(F)(F)F` are the same in Inhibition: 100% for the first, 100% for the second.

Going from `CN(Cc1c(Cl)cnn1C)S(=O)(=O)c1ccc2ccccc2c1` to `Cc1cc(Nc2ccccc2)nc(Nc2ccccc2)n1`, the Inhibition rises from 94% to 96%.

Compared with `COc1ccc2nccc([C@@H](O)CNCCCN(C)CCOc3cc(F)cc(F)c3)c2c1.O=C(O)C(=O)O`, `COc1ccc2nccc([C@@H](O)CN3CCC(CO)(NCc4cc5ccccc5o4)CC3)c2c1.O=C(O)C(=O)O` is lower in Inhibition: 99% for the first, 85% for the second.

Compared with `COc1ccc(C(=O)Nc2ccc(-c3ccc([N+](=O)[O-])cc3)cc2)cc1CCCN(C)C.Cl`, `O=C(Nc1ccc(Cl)cc1)c1ccc(CN2CCCN(Cc3ccc(F)cc3)CC2)cc1.O=C(O)C(F)(F)F` is lower in Inhibition: 98% for the first, 91% for the second.

Compared with `O=c1cc(NCCCNCc2cccc(OC(F)(F)C(F)F)c2)[nH]c2ccccc12`, `Cl.O=c1cc(NCCCNCc2cc3ccccc3s2)[nH]c2ccccc12` is higher in Inhibition: 81% for the first, 89% for the second.

Going from `CCC[C@@H]([C@@H](CC1CCCCC1)C(=O)N[C@H](C(=O)Nc1nccs1)[C@@H](C)OCc1ccccc1)N(O)C=O` to `COc1cc(C(=O)NC2CCN(Cc3ccccc3)CC2)ccc1-c1nc2cc(Cl)c(C)cc2[nH]1`, the Inhibition falls from 100% to 99%.

First: Cc1occc1C(=O)Nc1nc(-c2ccccn2)nc2ccsc12
Second: CS(=O)(=O)CCNCc1nc(-c2ccc3c(Nc4ccc(Oc5ccccn5)cc4)ccnc3c2)cs1
The Inhibition of the first is lower: 98% for the first, 100% for the second.

Compared with `Cc1[nH]c(C)c(-c2ccc(-c3ccccc3C(F)(F)F)nc2)c(=O)c1Br`, `CCOC(=O)c1sc(C(C)Nc2ccccc2)nc1-c1ccccc1` (stereo unspecified) is lower in Inhibition: 97% for the first, 95% for the second.

Going from `Fc1ccc(C(OCC2CCCN(Cc3cccc4cccnc34)C2)c2ccc(F)cc2)cc1` (stereo unspecified) to `O=c1cc(NCCCNC2CCCc3c2ccc2ccccc32)[nH]c2ccccc12` (stereo unspecified), the Inhibition falls from 98% to 94%.

Going from `Br.COc1ccccc1CCCON1C(=N)N=C(N)NC1(C)C` to `Cl.Oc1ccc2c(CNCCc3ccccc3)c(O)ccc2c1CNCCc1ccccc1`, the Inhibition rises from 95% to 99%.
